# The supplement of paper PMC8728848
# This is one part of a sample in which the strongest signals are shown more often than they occur.
# B1: PX9961V-pdi-562-26-562 (Parabacteroides distasonis) (protein)
# chain: EIFSEITTDNYYQNSNNIYAALVNNYAKAFSTGWSDARYFLQEVTADQLMIPTRGKHGYNGGEYVRLHEHKWTVEENFVYNGWAAPFQGIALCNNTLSDFENLDFSTFKLTEETKNEYIAELRALRVWNYMFLIDFFRHVPIVTDIEEVKAQSTPLEVFNFMESELLAILPDLPKNRGVSRFDQAGVASILVRLYLNAEKWIGISKYDECEQMAQAILDGKYGEYSIDPDYRGPFRSGINGYRSKENIMEFAIKKNYFEASWLYNMWMHYQDRYSLDNDWQGWNGGNLAPSRDLYGNLYQDKLGMPFEKFPDGDIRKKAFRVISNDGDYEGFFLMGTQYKFDYEKGYGFTDEVITGTEEYNGKPLVYVDQVGRFSEGETGLAKGSHVIYGEENTGYRLIKFPWLPQSKDLFQMNSIPEIRLAEIYYSLAECKYRSGDKIGAARLLDVVRKRYYKAEDWSKFSYESNISKLTDDEFVDELGREFIGERHRRIDLIRWNRFSEGAWWDKTPDATNQDVFPIPYRALNANPLLKQTTAGF
# Columns and labels:
# Test in all cases: glycan array binding signal (z-score within array); higher = stronger binding
# Conditions in all cases: glycan notation: IUPAC condensed, linker removed
# [1] = molecular target: Fuc(a1-2)Gal(b1-3)GlcNAc(b1-3)GalNAc
# In short: (§1)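 Columns mapping to the same glycan were averaged after glycan names were converted to IUPAC-condensed notation. The data come from 3228 arrays in the Consortium for Functional Glycomics database, limited to those with an available protein sequence. Binding is reported as a within-array Z-score averaged across arrays of one protein sequence and across linkers.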
# [2] = molecular target: Fuc(a1-2)Gal(b1-3)GlcNAc(b1-3)[Fuc(a1-2)Gal(b1-3)GlcNAc(b1-6)]GalNAc
# In short: as §1
# [3] = molecular target: Fuc(a1-2)Gal(b1-4)GlcNAc(b1-2)[Fuc(a1-2)Gal(b1-4)GlcNAc(b1-4)]Man(a1-3)[Fuc(a1-2)Gal(b1-4)GlcNAc(b1-2)Man(a1-6)]Man(b1-4)GlcNAc(b1-4)GlcNAc
# In short: as §1
# [4] = molecular target: Fuc(a1-2)Gal(b1-4)[Fuc(a1-3)]GlcNAc(b1-2)[Fuc(a1-2)Gal(b1-4)[Fuc(a1-3)]GlcNAc(b1-4)]Man(a1-3)[Fuc(a1-2)Gal(b1-4)[Fuc(a1-3)]GlcNAc(b1-2)Man(a1-6)]Man(b1-4)GlcNAc(b1-4)GlcNAc
# In short: as §1
# [5] = molecular target: Fuc(a1-2)[Gal(a1-3)]Gal(b1-3)GlcNAc(b1-2)Man(a1-3)[Fuc(a1-2)[Gal(a1-3)]Gal(b1-3)GlcNAc(b1-2)Man(a1-6)]Man(b1-4)GlcNAc(b1-4)GlcNAc
# In short: as §1
# [6] = molecular target: Fuc(a1-2)[Gal(a1-3)]Gal(b1-4)Glc
# In short: as §1
# [7] = molecular target: Fuc(a1-2)[Gal(a1-3)]Gal(b1-4)GlcNAc(b1-2)Man
# In short: as §1
# [8] = molecular target: Fuc(a1-2)[Gal(a1-3)]Gal(b1-4)GlcNAc(b1-2)Man(a1-3)[Fuc(a1-2)[Gal(a1-3)]Gal(b1-4)GlcNAc(b1-2)Man(a1-6)]Man(b1-4)GlcNAc(b1-4)GlcNAc
# In short: as §1
# [9] = molecular target: Fuc(a1-2)[GalNAc(a1-3)]Gal(b1-3)GlcNAc(b1-2)Man(a1-3)[Fuc(a1-2)[GalNAc(a1-3)]Gal(b1-3)GlcNAc(b1-2)Man(a1-6)]Man(b1-4)GlcNAc(b1-4)GlcNAc
# In short: as §1
# [10] = molecular target: Fuc(a1-2)[GalNAc(a1-3)]Gal(b1-4)GlcNAc(b1-2)Man(a1-3)[Fuc(a1-2)[GalNAc(a1-3)]Gal(b1-4)GlcNAc(b1-2)Man(a1-6)]Man(b1-4)GlcNAc(b1-4)GlcNAc
# In short: as §1
# [11] = molecular target: Fuc(a1-2)[GalNAc(a1-3)]Gal(b1-4)[Fuc(a1-3)]GlcNAc
# In short: as §1
# [12] = molecular target: Fuc(a1-2)[GalNAc(a1-3)]Gal(b1-4)[Fuc(a1-3)]GlcNAc(b1-3)GalNAc
# In short: as §1
# Fuc(a1-3)GlcNAc = molecular target: Fuc(a1-3)GlcNAc
# In short: as §1
# [13] = molecular target: Fuc(a1-3)[Gal(b1-4)]GlcNAc6S
# In short: as §1
# Fuc(a1-4)GlcNAc = molecular target: Fuc(a1-4)GlcNAc
# In short: as §1
# Fuc(b1-3)GlcNAc = molecular target: Fuc(b1-3)GlcNAc
# In short: as §1
# Gal(a1-3)Gal = molecular target: Gal(a1-3)Gal
# In short: as §1
# [14] = molecular target: Gal(a1-3)Gal(b1-3)GlcNAc(b1-2)Man(a1-3)[Gal(a1-3)Gal(b1-3)GlcNAc(b1-2)Man(a1-6)]Man(b1-4)GlcNAc(b1-4)GlcNAc
# In short: as §1
# [15] = molecular target: Gal(a1-3)Gal(b1-3)[Fuc(a1-4)]GlcNAc(b1-2)Man(a1-3)[Gal(a1-3)Gal(b1-3)[Fuc(a1-4)]GlcNAc(b1-2)Man(a1-6)]Man(b1-4)GlcNAc(b1-4)GlcNAc
# In short: as §1
# Gal(a1-3)Gal(b1-4)GlcNAc = molecular target: Gal(a1-3)Gal(b1-4)GlcNAc
# In short: as §1
# Gal(a1-4)Gal(b1-4)Glc = molecular target: Gal(a1-4)Gal(b1-4)Glc
# In short: as §1
# Gal(b1-3)GalNAc = molecular target: Gal(b1-3)GalNAc
# In short: as §1
# [16] = molecular target: Gal(b1-3)GlcNAc(b1-2)Man(a1-3)[Gal(b1-3)GlcNAc(b1-2)Man(a1-6)]Man(b1-4)GlcNAc(b1-4)[Fuc(a1-6)]GlcNAc
# In short: as §1
# [17] = molecular target: Gal(b1-3)GlcNAc(b1-3)Gal(b1-4)GlcNAc(b1-3)Gal(b1-4)GlcNAc(b1-2)[Gal(b1-3)GlcNAc(b1-3)Gal(b1-4)GlcNAc(b1-3)Gal(b1-4)GlcNAc(b1-6)]Man(a1-6)[Gal(b1-3)GlcNAc(b1-3)Gal(b1-4)GlcNAc(b1-3)Gal(b1-4)GlcNAc(b1-2)Man(a1-3)]Man(b1-4)GlcNAc(b1-4)[Fuc(a1-6)]GlcNAc
# In short: as §1
# [18] = molecular target: Gal(b1-3)[Fuc(a1-4)]GlcNAc(b1-6)GalNAc
# In short: as §1
# [19] = molecular target: Gal(b1-4)GlcNAc(b1-3)Gal(b1-4)GlcNAc(b1-2)Man(a1-3)[Gal(b1-4)GlcNAc(b1-3)Gal(b1-4)GlcNAc(b1-2)Man(a1-6)]Man(b1-4)GlcNAc(b1-4)[Fuc(a1-6)]GlcNAc
# In short: as §1
# [20] = molecular target: Gal(b1-4)GlcNAc(b1-3)Gal(b1-4)GlcNAc(b1-2)[Gal(b1-4)GlcNAc(b1-3)Gal(b1-4)GlcNAc(b1-6)]Man(a1-6)[Gal(b1-4)GlcNAc(b1-3)Gal(b1-4)GlcNAc(b1-2)Man(a1-3)]Man(b1-4)GlcNAc(b1-4)GlcNAc
# In short: as §1
# [21] = molecular target: Gal(b1-4)GlcNAc(b1-3)Gal(b1-4)GlcNAc(b1-3)Gal(b1-4)GlcNAc(b1-2)Man(a1-3)[Gal(b1-4)GlcNAc(b1-3)Gal(b1-4)GlcNAc(b1-3)Gal(b1-4)GlcNAc(b1-2)Man(a1-6)]Man(b1-4)GlcNAc(b1-4)GlcNAc
# In short: as §1
binder,measurement,setting,value
B1,glycan array binding signal (z-score),[1],-0.58
same,glycan array binding signal (z-score),[2],2.04
same,glycan array binding signal (z-score),[3],-0.54
same,glycan array binding signal (z-score),[4],-0.424
same,glycan array binding signal (z-score),[5],-0.108
same,glycan array binding signal (z-score),[6],-0.228
same,glycan array binding signal (z-score),[7],-0.182
same,glycan array binding signal (z-score),[8],3.45
same,glycan array binding signal (z-score),[9],-0.21
same,glycan array binding signal (z-score),[10],4.28
same,glycan array binding signal (z-score),[11],-0.369
same,glycan array binding signal (z-score),[12],7.22
same,glycan array binding signal (z-score),Fuc(a1-3)GlcNAc,-0.508
same,glycan array binding signal (z-score),[13],0.861
same,glycan array binding signal (z-score),Fuc(a1-4)GlcNAc,-0.596
same,glycan array binding signal (z-score),Fuc(b1-3)GlcNAc,-0.328
same,glycan array binding signal (z-score),Gal(a1-3)Gal,0
same,glycan array binding signal (z-score),[14],2.03
same,glycan array binding signal (z-score),[15],3.94
same,glycan array binding signal (z-score),Gal(a1-3)Gal(b1-4)GlcNAc,0.068
same,glycan array binding signal (z-score),Gal(a1-4)Gal(b1-4)Glc,-0.099
same,glycan array binding signal (z-score),Gal(b1-3)GalNAc,-0.185
same,glycan array binding signal (z-score),[16],5.1
same,glycan array binding signal (z-score),[17],4.46
same,glycan array binding signal (z-score),[18],6.13
same,glycan array binding signal (z-score),[19],4.04
same,glycan array binding signal (z-score),[20],4.58
same,glycan array binding signal (z-score),[21],4.36
